Source: PubChem (Broad Institute)
Rows were chosen to be rich in hits. Some 2.1% of all compounds tested hit in one or more screens of this group.
GSIS activator = GLuc luminescence reporter in INS-1E cells, primary screen for activators of glucose-dependent secretion of insulin; INS-1E GLuc reporter insulin secretion, 2-3 h; activation, % at 16.6 µM; 0.61% of 370,000 active; AID 743287, 2014;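 active = lowest replicate activation of at least 40%, so every replicate reaches that level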;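 also: 0% = median of neutral control wells and 100% = median of IBMX positive control wells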
HIV Env fusion = inhibitors of HIV-1 Env-driven cell-cell fusion, primary screen, HeLa-JRFL effector, CEM21 target cells, luciferase | 1.1% of 360,000 active | inhibition, % at 12.3 µM;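 active = mean replicate inhibition score of at least 50 and every replicate individually at or above 50; inconclusive = only one of the two criteria met; inactive = mean below 50 and not all replicates reaching 50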;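 also: 0% = plate neutral controls and 100% = maraviroc near 300 nM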
AF4-AF9 inh = inhibitors of AF4 peptide binding to AF9, primary screen, biochemical, AlphaScreen, biotin-AF4 peptide, FLAG-AF9, single point; Protein AF-9 (Homo sapiens), P42568; inhibition, % at 10 µM; 0.47% of 350,000 active;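 active = every replicate reaching a set inhibition limit, whatever the replicate mean, cut at about 25% in these data; inconclusive = mean inhibition reaches that limit but some replicates miss it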;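 also: 0% = plate neutral control median and 100% = total signal loss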
Target sequence (P42568 whole entry, looked up): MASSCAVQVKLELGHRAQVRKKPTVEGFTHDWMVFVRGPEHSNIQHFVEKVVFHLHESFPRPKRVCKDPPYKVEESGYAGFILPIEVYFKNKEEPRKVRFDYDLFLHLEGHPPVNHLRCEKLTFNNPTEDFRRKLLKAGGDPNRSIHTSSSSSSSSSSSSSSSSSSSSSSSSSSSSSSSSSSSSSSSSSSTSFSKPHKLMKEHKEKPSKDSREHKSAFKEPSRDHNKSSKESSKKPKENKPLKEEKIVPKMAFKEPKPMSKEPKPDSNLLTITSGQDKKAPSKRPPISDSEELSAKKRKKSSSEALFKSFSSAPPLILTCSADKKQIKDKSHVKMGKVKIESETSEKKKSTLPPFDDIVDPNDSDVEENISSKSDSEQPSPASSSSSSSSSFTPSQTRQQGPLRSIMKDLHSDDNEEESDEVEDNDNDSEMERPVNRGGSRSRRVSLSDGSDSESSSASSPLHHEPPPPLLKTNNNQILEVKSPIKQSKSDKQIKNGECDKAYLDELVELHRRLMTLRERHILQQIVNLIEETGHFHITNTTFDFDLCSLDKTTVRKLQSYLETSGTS
PGC1a acetyl inh = inhibitors of PGC1a acetylation signal, primary screen, cell-based, U2OS, AlphaScreen, inhibitor mode | AlphaScreen anti-acetyl-lysine; with virally co-expressed GCN5 acetyltransferase | 0.17% of 350,000 active | AID 651687, 2012 | inhibition, % at 15.6 µM;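 active = every replicate shows inhibition of at least 40%; inconclusive = mean inhibition at least 40% but some replicate below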;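 also: 0% = neutral control wells and 100% = positive control wells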
NSD2 inh = NSD2 histone methyltransferase inhibitors, primary screen, biochemical, AlphaScreen, single concentration, set 2 | Histone-lysine N-methyltransferase NSD2 (Homo sapiens), O96028 | NSD2 peptide methylation, 120 min | inhibition, % at 12.5 µM | 0.54% of 310,000 active | AID 743445, 2014; in the data active = inhibition above about 50%
An asterisk follows results filed as active; u = inconclusive; x = not tested or not shown; [ ] = dose if it differs, or a comment.

SMILES	GSIS activator	HIV Env fusion	AF4-AF9 inh	PGC1a acetyl inh	NSD2 inh
Cc1noc(C)c1S(=O)(=O)Nc1ccc2c(c1)C(=O)N([C@H](C)CO)C[C@H](C)[C@@H](CN(C)C(=O)NC(C)C)OCCCC[C@@H](C)O2	-2	-28[16.7 µM]	-1	-4	x
Fc1ccc(C(c2nnnn2C2CCCC2)N2CCc3ccccc32)cc1 (stereo not given)	x	-71	x	x	0
CC(C)NC(=O)N(C)C[C@@H]1Oc2ccc(NC(=O)Nc3ccccc3)cc2C(=O)N([C@@H](C)CO)C[C@@H]1C	18	6[16.7 µM]	-2	0	x
C[C@@H]1CCCCO[C@@H](CN(C)CC2CCCCC2)[C@H](C)CN([C@@H](C)CO)C(=O)c2cc(NS(=O)(=O)c3cccs3)ccc2O1	22	-33[16.7 µM]	4	-9	x
CC(=O)N1CCN(c2nnc(-c3ccc(C)cc3)c3ccccc23)CC1	41*	17	-2	x	0
CCS(=O)(=O)N1CCN(C(=O)CC(C)C)CC1	x	-66	x	x	2
COc1ccc(C/C(N)=N/n2cnnc2)cc1Cl	x	x	x	3	-1
COc1ccccc1-c1nnc(SCC(=O)Nc2c(Cl)cccc2Cl)o1	x	-27	x	-5	x
O=C(Nc1cccc(F)c1)N[C@H]1CC[C@H](CCNS(=O)(=O)c2cccc(Cl)c2)O[C@@H]1CO	-10	u	4	8	x
CC1CCC(C(C)C)C(OC(=O)Cn2c(-c3ccc(Cl)cc3)[n+](C)c3ccccc32)C1 (stereo not given)	88	68*	17	2	x
CN(CC(=O)Nc1ccc(Cl)c(C(F)(F)F)c1)C(=O)/C=C/c1ccco1	-11	6	x	x	0
Cc1cc(N2CCCC2)ccc1NC(=O)COc1cccc(C(F)(F)F)c1	23	59*	5	x	1
O=C(CN1C(=O)COc2ccc(Cl)cc21)Nc1nccs1	-4	x	-3	x	-1
COc1ccc(C(C(=O)NC2CCCC2)n2c(CSCCOc3ccccc3)nc3ccccc32)cc1 (stereo not given)	-20	78*	-3	x	x
COc1ccc2c3c([nH]c2c1)[C@@H](CO)N(C(C)=O)CC31CN(Cc2ccccc2Cl)C1	-2	x	29*	12	x
Cc1cc(-c2ccc(F)cc2)nc2cc(C(N)=O)nn12	31	x	x	19	3
CC(C)NC(=O)C1(C)CCN1Cc1cccc(C#N)c1 (stereo not given)	43*	-8	-2	x	-1
COc1cc(C2Nc3cccc4cccc(c34)N2)ccc1OC(C)=O	x	x	x	56*	x
O=[N+]([O-])c1ccc(S(=O)Cc2ccccc2)c([N+](=O)[O-])c1 (stereo not given)	117*	-165	0	x	4
Cc1cccc(N2C(=O)N3[C@H](c4ccc(Cl)cc4)[C@@H]4C(=O)N(C5CCCCC5)C(=O)[C@@H]4[C@]3(Cc3ccc(Cl)cc3)C2=O)c1	x	x	x	-5	x
O=C(CS(=O)(=O)c1cn(CC(=O)N2CCOCC2)c2ccccc12)Nc1ccccc1	40*	-70	2	x	-2
Cc1cc(C)c(C#N)c(N2CCN(c3ccccc3)CC2)n1	-6	-5	1	49*	-1
C#CCOCCOCCOCCNc1nc(N2CCN(C(=O)[C@H]([C@@H](C)CC)n3cc(CCCN=C(N)N)nn3)CC2)nc(N2CCN(C(=O)[C@H](Cc3ccc(O)cc3)n3cc(CCO)nn3)CC2)n1	4	-1	31*	x	x
COC(=O)c1ccc(NC(=O)c2cccc(N3C(=O)C4C5C=CC(C6CC56)C4C3=O)c2)cc1 (stereo not given)	-5	64*	1	x	-2
COc1ccccc1CNC(=O)C[C@H]1C[C@@H]2c3cc(NC(=O)Nc4ccc(C(F)(F)F)cc4)ccc3O[C@@H]2[C@H](CO)O1	-3	12[16.7 µM]	2	-18	x
SMILES	GSIS activator	HIV Env fusion	AF4-AF9 inh	PGC1a acetyl inh	NSD2 inh
CCOc1ccc(N(CC(=O)Nc2ccccc2OC)S(=O)(=O)c2ccccc2)cc1	-19	-180	-1	88*	0
Cc1noc(C)c1NC(=O)N(C)C[C@H]1Oc2cc(C#CCC3CCCC3)ccc2S(=O)(=O)N([C@H](C)CO)C[C@H]1C	1	x	37*	2	x
COc1cccc(-c2cnc3c(c2)C(=O)N([C@H](C)CO)C[C@H](C)[C@H](CN(C)C(=O)Nc2cccc4ccccc24)O3)c1	-28	89*[16.7 µM]	4	5	x
CCOc1ccc(CCNC(=O)COc2cc(=O)n(C)c3ccccc23)cc1OCC	52*	11	0	x	8
CCCCCCCCN1C(=O)[C@H](CC(=O)NCc2ccc(OC)c(OC)c2)C[C@@]2(C(=O)OCC)CCCC=C12	17	70*	-1	x	x
O=C(Nc1ccc2c(c1)oc1ccccc12)c1ccc2c(c1)OCO2	x	-84	x	x	-2
COc1ccc(O)c(/C=N/NS(=O)(=O)c2ccc(C)cc2)c1	-3	-18	-5	11	1
CC(C)OCC(O)CN1CCC(Cc2ccccc2)CC1 (stereo not given)	44*	-10	1	-4	1
CC1(C(=O)NS(=O)(=O)c2ccccc2Cl)CCN1C(=O)C1(c2ccccc2)CCCC1 (stereo not given)	92*	-1	-2	x	0
C[C@@H]1CN([C@H](C)CO)C(=O)c2cc(C#CCc3ccccc3)cnc2O[C@H]1CN(C)C(=O)C1CCC1	54*	-6[16.7 µM]	-2	-1	x
CC[n+]1c(/C=C/Nc2ccccc2)oc2ccc(OC)cc21	6	3	-1	x	-4
CC1CCCC(C)N1C(=O)COC(=O)Cn1cnc2c1c(=O)n(C)c(=O)n2C (stereo not given)	17	1	5	-7	-2
Cc1ccc(OCCSCc2nc3ccccc3[nH]2)cc1	-14	x	x	-7	-1
COc1ccccc1CC(=O)N1CCN(c2cccc(C(F)(F)F)c2)CC1	x	66*	x	-7	-3
CCOC(=O)c1c(C)n(-c2ccc(C)cc2)c2ccc(OCC(O)CN3CCN(C)CC3)cc12 (stereo not given)	122*	26	41*	x	14
O=C(CSc1ccccc1)NN1C(=O)c2ccccc2C1=O	-5	9	0	4	-2
CCc1nc2c(OCc3ccc(OC)cc3)cccn2c1N(C)C(=O)c1ccco1	x	13	3	3	1
CSC1=C(C#N)C(c2ccccc2C)C(C#N)=C(N)N1 (stereo not given)	x	62*	x	7	2
COc1ccc(C(=O)Nc2c3c(nn2-c2ccc([N+](=O)[O-])cc2)CS(=O)(=O)C3)cc1	3	-1	0	3	-5
Cc1ccccc1S(=O)(=O)N(C)C[C@H]1OCc2ccccc2-c2c(n(C)c3ccccc23)C(=O)N([C@H](C)CO)C[C@@H]1C	-15	x	5	-8	x
Cc1ccc(S(=O)(=O)N2CC(C(=O)O)Oc3ccccc32)cc1 (stereo not given)	-20	-1	-3	2	-4
CCOC(=O)N1CCC(NC(=O)C2CCN(c3nc(-c4ccc(OC)cc4)no3)CC2)CC1	x	34*	x	-5	x
CC(=O)N1CCN(S(=O)(=O)c2cccc(C(=O)N(Cc3ccccc3)c3ccc(C)cc3)c2)CC1	-1	-15	7	x	1
COC(=O)c1sccc1NC(=O)C1CC(C)=C(C)CC1C(=O)O (stereo not given)	-14	0	30*	-5	-2
COc1ccc(OC)c(Nc2nc(N)nc(CCl)n2)c1	x	5	2	-4	2
SMILES	GSIS activator	HIV Env fusion	AF4-AF9 inh	PGC1a acetyl inh	NSD2 inh
COc1ccc(CC(N)c2csc(Nc3nncc4ccccc34)n2)cc1 (stereo not given)	41	58*	12	-7	-2
COc1ccc(CC(=O)N2CC3(C)CC2CC(C)(C)C3)cc1OC (stereo not given)	x	x	0	1	-1
Cc1ccc(C(=O)OCC(=O)N2c3ccccc3NC(=O)C2(C)C)cc1S(=O)(=O)N1CCCCC1	16	59*	1	-4	7
CN1CCN(S(=O)(=O)c2ccc3c4c(cccc24)C(=O)N3)CC1	10	4	2	-4	x
CN1CCN(c2ccccc2NC(=O)c2ccc(-c3ccccc3)cc2)CC1	x	x	x	-8	3
COc1cccc2c1C(=O)c1c(O)c3c(c(O)c1C2=O)C[C@@](O)(C(=O)CO)C[C@@H]3O[C@H]1C[C@H](N)[C@H](O)[C@H](C)O1	x	-339	19	-19	x
CC(C)NC(=O)Nc1ccc2c(c1)CC(=O)N([C@@H](C)CO)C[C@H](C)[C@H](CN(C)S(=O)(=O)c1ccccc1)O2	7	23[16.7 µM]	1	4	x
